The structures appear in SMILES notation. About 2,100 (3.2%) of roughly 65,000 compounds showed an effect of 50% or more. The median lay at about -52%. Shown is part of a subset that was picked to be rich in strong results.

The assay concerns Plasmodium falciparum. Description: Screen against P. falciparum Asexual Blood Stage (ABS), at 5uM. Type of assay: functional, Dd2. The note with it: tested at 5 uM.
Consider `Cc1nn(C)c(N2CCOCC2)c1CNCc1ccnn1C`, for which the INHIBITION amounted to -222%. For the compound `Cc1cc(C(=O)NCCc2nc3c(s2)CCCC3)n(C)n1`, the INHIBITION was -90%. As for `CC(NCC1(N(C)C)CCOCC1)c1ccc(SC(F)F)cc1` (centres undefined), the INHIBITION was found to be 52.35%. On to `COc1ccc(CN(C)[C@@H]2CN(C(=O)c3cncs3)C[C@H]2O)cc1`, for which the INHIBITION is listed as -40.5%. The result for `Cc1nc(CN(C)c2nccc(N(C)C)n2)cs1` reads 27.2%; that for `Cc1ccc(NC2CCN(C(=O)c3ccc(F)cc3Cl)CC2)nn1`, -116%; that for `COc1ccc(C(=O)NCc2ccco2)nn1`, -126%. Take `CCc1nc(C2CCCN2CCCc2nc3ccccc3o2)no1` (centres undefined): the INHIBITION is -157%. Turning to `CCCn1nccc1-c1cc(C2CCN(S(C)(=O)=O)CC2)ccn1`, the INHIBITION turned out to be -114%. To `CN(C)CCOCC1CN(CCN(C)C)Cc2ccnn2C1` (centres undefined) belongs -8.37%. As for `CC(NC(=O)CN1CCN(c2ccncc2Cl)CC1)c1ccco1` (centres undefined), the INHIBITION is on record as -106%. To `CNC(=O)c1cccc(CNC(C)c2cc(C)ccc2OC(F)F)c1` (centres undefined) belongs 60.1%; to `OCCN1CCC2(CCc3cc(-c4ccoc4)ccc32)CC1`, 61.2%; to `O=c1cc(-c2cc(O)cc(CCC3CCCCN3)c2)cc[nH]1` (centres undefined), 0.568%. For `O=C(c1cnc(C2CC2)nc1)N1CCCC(c2nccs2)C1` (centres undefined), the INHIBITION is listed as -138%. To `CC1=C[C@@H](CN2CCCC2)[C@H](C(C)C)C[C@H]1Cc1nnc(C)o1` belongs 0.0851%.

Take `Cc1ccc(OCC(=O)NS(=O)(=O)c2cccnc2)cc1C`: the INHIBITION was determined as -19.2%. `COc1ccc2[nH]nc(CN3CCC(C(C)N(C)C)CC3)c2c1` (centres undefined): the INHIBITION was determined as 64.4%.

On to `CC(C)CN1CCN(C(=O)CCn2cccn2)CC1`, for which the INHIBITION was 67.8%. As for `CCc1cnc(N)nc1NCCCn1nc(C)nc1C`, the INHIBITION is recorded as -44.2%. To `CC(=O)c1cc(Br)cc(F)c1OCC(=O)NC(C)C` belongs -96.4%; to `Cc1ccc(CN(Cc2cccnc2)C2CC(C)(C)NC(C)(C)C2)s1`, 69.6%; to `Fc1ccc(NC2CCCN(Cc3ccncc3)C2)cc1` (centres undefined), -65.4%. Turning to `CC(=O)N(Cc1ncc(C(C)C)o1)C1CCN(CC2CCC2)C1` (centres undefined), the INHIBITION was -113%. With `O=C(C1CC1)N1CC2(CCNCC2)c2cc(F)ccc21`, the INHIBITION is 13.7%. As to `NCC1CCCCN1C(=O)Cc1ccc(F)c(F)c1` (centres undefined), the INHIBITION is 9.77%. Turning to `COc1cc(CN2CCCC2)ccc1Oc1ccc2c(c1)CC(CN)O2` (centres undefined), the INHIBITION was 59.8%. The result for `c1cncc(-c2noc(CNCC3CCCN3c3cccnn3)n2)c1` (centres undefined) reads -92.3%.

Regarding `Cn1cc(CNC2CCCOc3c2ccc2ccccc32)cn1` (centres undefined), the INHIBITION turned out to be 63.1%. In the case of `CCc1ccc(CN(C/C=C/c2ccccc2)CCOC)nc1`, the INHIBITION turned out to be 54.8%. As for `Cc1cnccc1NCCNC1CCSCC1`, the INHIBITION is listed as -40.9%. Consider `O=C1[C@H]2CN(c3ncccn3)C[C@H]2CN1CC1CC1`, for which the INHIBITION was -51.9%. For the compound `COc1ccc2c(c1)C(=O)NC1(CC2)CCN(Cc2ccccn2)C1` (centres undefined), the INHIBITION was -30.5%. Regarding `O=C(C1CCOC1)N1CCC2(CCN(Cc3nccs3)CC2)CC1` (centres undefined), the INHIBITION is given as -146%. In the case of `Cc1ccnn1CCC(=O)N1C[C@@H]2CC[C@H]1CN(CC(=O)N(C)C)C2`, the INHIBITION is reported as -46.9%. In the case of `CCOC(=O)N1CCN(c2nc(CCN)nc3sc(C)c(C)c23)CC1`, the INHIBITION is on record as 66.1%. Turning to `CCCn1nc2c(cc1=O)CN(Cc1nc(CCOC)no1)CC2`, the INHIBITION is recorded as 62.4%. In the case of `Cc1cnn(CCNCc2csc(-c3ccco3)n2)c1`, the INHIBITION turned out to be 54.9%. In the case of `CCc1cnc2c(c1Nc1ccc(C)c(F)c1)c(=O)n(C)c(=O)n2C`, the INHIBITION was 41.1%. Consider `COc1ccccc1OCC(=O)NS(=O)(=O)c1ccc(Br)s1`, for which the INHIBITION is -26.8%.

For the compound `NC(=O)NC(=O)CCSCc1coc(-c2ccc(F)cc2)n1`, the INHIBITION is -58.5%. As to `O=C(Cc1ccsc1)N1C[C@H]2CCC[C@@]2(COCc2ccccn2)C1`, the INHIBITION is listed as -116%.

Consider `Cc1ccc(CN2Cc3nnn(C)c3C(COCC3CC3)C2)s1` (centres undefined), for which the INHIBITION was -90.4%. On to `Cc1cc(CN2CCC3(CC2)CC(Nc2ncccn2)CO3)nn1C` (centres undefined), for which the INHIBITION is listed as -8.44%. Take `COCC(=O)N1CCC2(C1)c1ccccc1S(=O)(=O)N2C` (centres undefined): the INHIBITION is -58.6%.

On to `NC(=O)C1CCN(C(=O)NC2CCN(CC3CCCC3)C2)CC1` (centres undefined), for which the INHIBITION was -53.5%. Regarding `c1cnc2c(c1)cc([C@H]1CCCO1)n2CCN1CCCCC1`, the INHIBITION is reported as 25.8%. As for `CSCc1cc(F)ccc1CNC(=O)N1CCCC(CO)C1` (centres undefined), the INHIBITION was -126%.

Turning to `O=C(CC1CC1)N1CCO[C@H]2[C@H](OCCCn3cccn3)CC[C@@H]21`, the INHIBITION is -14.6%. Take `Cc1ocnc1C(=O)N1CCCC1c1ccc(C(=O)N2CCSCC2)s1` (centres undefined): the INHIBITION is on record as -154%. As for `O=C(c1cccs1)N1CCCC2(COCCN(c3cccnc3)C2)C1` (centres undefined), the INHIBITION was 4.74%.

As to `Cc1nnc(NCC2(c3ccccc3)CCC2)c(C#N)c1C`, the INHIBITION was -32.2%.

Turning to `CN1C(=O)CC(c2ccccc2)C12CCN(CC1CCOCC1)CC2` (centres undefined), the INHIBITION is reported as 36.1%.

Regarding `O=C(NC1CCCN(CCCc2ccccc2)C1)c1ccc(Cl)s1` (centres undefined), the INHIBITION stood at 60.9%.

In the case of `Cc1cccc(CC(=O)N2CCCC(c3n[nH]c4nccnc34)C2)c1` (centres undefined), the INHIBITION is reported as -9.5%.

`CN1CCN(Cc2cccnc2)C2(CCN(c3ncccn3)C2)C1=O` (centres undefined): the INHIBITION is listed as -162%.

As for `CC(=O)N1CCC2(CC1)CN(C(=O)c1cccnc1)c1ccc(F)cc12`, the INHIBITION is reported as -31.7%. With `N#Cc1cccnc1OC1CCN(S(=O)(=O)c2ccc(Br)cc2)CC1`, the INHIBITION was -92.6%. As for `CO[C@H]1CN(C)S(=O)(=O)[C@@]12CCN(Cc1ccccc1)C2`, the INHIBITION was -53.8%.

With `CN(C)C(C)(C)CNC(=O)C(C)(C)c1ccccc1F`, the INHIBITION is 53.3%.

As for `CCn1nnc2c1C(COCC(=O)N(C)C)CN(Cc1ccoc1)C2` (centres undefined), the INHIBITION is on record as -97.7%. `c1ccc2oc(CCCN3CCCC3c3noc(C4CC4)n3)nc2c1` (centres undefined): the INHIBITION was -21.2%. As to `CC(C)n1cc(C(=O)NCCN(C)C)c2n[nH]c(=O)c-2c1`, the INHIBITION came to -36.6%.

For the compound `CC1CCN(S(=O)(=O)c2cccn(CC(=O)NC(C)(C)C)c2=O)CC1`, the INHIBITION was determined as -129%. As to `Cc1cnc(N2CCC3(CC2)CC3CN(C)Cc2cccnc2)nc1` (centres undefined), the INHIBITION is on record as -28%. Take `Cc1cccc(CN2CCC3(CC(C(=O)NCC(C)C)=NO3)C2)c1` (centres undefined): the INHIBITION is -93.1%. The result for `CN1CCN(c2ccc(Cl)cc2NC(=O)c2ccco2)CC1` reads 42%. Regarding `Cc1noc(C)c1CN1CCCC(CN(C(=O)OC(C)(C)C)C(C)C)C1` (centres undefined), the INHIBITION is listed as 54.1%. Turning to `CC(C)N1CCC(c2cnc(-c3cncnc3)cn2)CC1`, the INHIBITION came out at -18%.

`COc1ccc(NCC2(O)CCNCC2)cc1OC`: the INHIBITION is recorded as -115%.

With `O=C(c1occc1CN1C(=O)Cc2ccccc21)N1CC(O)C1`, the INHIBITION is -89.1%. For `CC(C)C(=O)N1CCC2(CCN2CC2CC2)C1` (centres undefined), the INHIBITION is given as -74.5%. Turning to `COCc1ccc(C(=O)N2CCC(c3cc4nccnc4[nH]3)CC2)cc1`, the INHIBITION worked out at -69.8%. In the case of `COc1ccc(-n2cc(CCO)cn2)cc1C`, the INHIBITION was found to be -136%. Consider `Cc1ccsc1CN(CCN(C)C)C(=O)c1ccccc1C#N`, for which the INHIBITION stood at 60.9%. As to `CCn1ncc2c1CCCC2NCc1cccc2c1OCO2` (centres undefined), the INHIBITION was -116%. The result for `Cn1cnc(S(=O)(=O)NCCCN2CCCC2)c1Cl` reads -29.7%. For `Cc1cc(=O)[nH]c(=O)n1Cc1ncc(-c2ccccc2C(=O)O)s1`, the INHIBITION is reported as -46.1%. With `OCC1CCN(Cc2cc3c(cc2Br)OCCO3)CC1`, the INHIBITION is -9.89%. The result for `CC(C)c1nccn1-c1cccc(C2CCCN(S(=O)(=O)N(C)C)C2)n1` (centres undefined) reads -73.6%; that for `Cc1cc(C2CCCN2CCC(=O)N2CCc3sccc3C2)no1` (centres undefined), -1.53%; that for `N#Cc1cccnc1N1CCC(Nc2ccccc2)C1` (centres undefined), -76.7%.

In the case of `O=C1CN(c2ccc(CNc3cncc(-n4cccn4)n3)cc2)CCN1`, the INHIBITION worked out at 52%. In the case of `COc1ccc(CN(C)CC(O)COCc2ccccc2Cl)c(OC)c1` (centres undefined), the INHIBITION is on record as -5.65%.

In the case of `Cc1ccc(C(=O)N2CCCCC2CN(C)C)cc1` (centres undefined), the INHIBITION was -58.9%. Regarding `O=C(NCc1cncc2c1CCN(C1CCOCC1)C2)c1ccco1`, the INHIBITION came to -81.7%.

For `Cc1noc(C)c1CN1CCCCC1CCc1ccc(O)cc1` (centres undefined), the INHIBITION is given as 51.5%. Regarding `CC(C)c1noc(CN2CCC(c3nc4cc(Cl)ccc4o3)CC2)n1`, the INHIBITION is -72.4%. Turning to `O=C(O)c1cn(CC2CCCN(c3nccc4occc34)C2)nn1` (centres undefined), the INHIBITION was -30.1%. `Cc1c(C)n(Cc2ccccn2)c2nc3c(c(N)c12)CCCCCC3`: the INHIBITION amounted to 60.3%. Take `Cc1c(C(=O)NCC2CCS(=O)(=O)C2)cnn1-c1ccccc1` (centres undefined): the INHIBITION is recorded as -29.9%. `Cc1ncc(CN(C)CC(O)c2ccc(Br)cc2)s1` (centres undefined): the INHIBITION is recorded as 22.6%. To `Cc1cc(-c2c[nH]nc2C2CCCCN2C(=O)c2ccccc2)on1` (centres undefined) belongs -6.99%. Consider `COc1ccc(CN(Cc2cncn2C)CC2CCCO2)c(OC)c1` (centres undefined), for which the INHIBITION was -22.7%. As to `CSc1nccc(N2CCC(NCc3ccc4c(c3)OCO4)CC2)n1`, the INHIBITION amounted to 51.4%. To `Cc1cccc(OCc2nnc(SCC3CCCN(C)C3)o2)c1` (centres undefined) belongs 28.5%; to `Cc1cccc(C(=O)Nc2cccc3c2CCCC3)n1`, -253%; to `Cc1ccc(CN2CC[C@H]3OCC[C@@H](C(=O)N4CCCCO4)[C@@H]3C2)o1`, -9.16%. As to `CCC(Nc1nc(CCN)nc2ccccc12)c1cc(C)ccn1` (centres undefined), the INHIBITION amounted to -22%. In the case of `c1cnn(CCCO[C@@H]2CC[C@H]3[C@H]2OCCN3CC2CC2)c1`, the INHIBITION was determined as -65.8%. `NC(=O)CN1CCCC1c1cncc(Oc2ccc(Cl)cc2)n1` (centres undefined): the INHIBITION was 9.38%. Take `N#CC1(NC(=O)Cc2cc(Cl)c3c(c2)OCCO3)CCC1`: the INHIBITION amounted to -75%. As for `COc1cccc(CN(C)C(=O)CN2CC(n3nc(C)cc3C)C2)c1`, the INHIBITION turned out to be 63.3%.

In the case of `CC(=O)N1CCc2nc(-c3ccccc3)nc(NC(C)C)c2CC1`, the INHIBITION is given as -25.6%.

The record behind these values is ChEMBL document CHEMBL4513216, “Probing the Open Global Health Chemical Diversity Library for Multistage-Active Starting Points for Next-Generation Antimalarials” (ACS Infect Dis, 2020).
